# This is part of a sample that, as a whole, favours compounds with a hit. Of some 79,000 tested, about 15% had one in any assay. Unmarked numbers belong to inactive results. Activity calls are given as the source filed them. No stated cut-off is given here; in the data, active means growth inhibition above about 70%; inactive means the rest.
# How the values were obtained:
# [1] = NCI Yeast Anticancer Drug Screen. Data for the wt1 strain (AID 149);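 further: 0% = growth of vehicle-treated wt1 cultures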; details: S. cerevisiae wt1 strain (SPY 50644) growth inhibition, stronger effect = higher value
# Procedure, shortened: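 Growth inhibition read against vehicle controls after compound exposure of the wt1 yeast strain.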
# [2] = NCI Yeast Anticancer Drug Screen. Data for the rad50EPP+ strain (AID 151);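 further: 0% = growth of vehicle-treated control cultures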; details: S. cerevisiae rad50 mutant strain, stronger effect = higher value
# Procedure, shortened: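 One strain with a rad50 alteration (rad50EPP+) was compound-treated, its growth then compared to that of vehicle controls.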
# [3] = NCI Yeast Anticancer Drug Screen. Data for the mgt1 strain (AID 153); details: S. cerevisiae mgt1 mutant growth inhibition, stronger effect = higher value
# Procedure, shortened: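 After exposure of the mgt1 yeast mutant to compound, growth was measured and reported as inhibition compared with vehicle controls.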
# [4] = NCI Yeast Anticancer Drug Screen. Data for the rad50 strain (AID 155);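 further: 0% = growth of vehicle-only cultures of the same strain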; details: S. cerevisiae rad50 strain growth inhibition, stronger effect = higher value
# Procedure, shortened: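 Readout: growth inhibition relative to vehicle-treated cultures. Compound exposure was carried out in a genetically defined yeast strain deficient in DNA damage repair.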
# [5] = NCI Yeast Anticancer Drug Screen. Data for the mec2-1 strain (AID 157); details: S. cerevisiae mec2-1 strain, stronger effect = higher value
# Procedure, shortened: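 Test agents were screened against the mec2-1 yeast strain, with defined DNA repair or cell cycle alteration. Growth was scored as inhibition against vehicle-only controls.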
# [6] = NCI Yeast Anticancer Drug Screen. Data for the rad14 strain (AID 159);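 further: 0% = growth of vehicle-treated control cultures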; details: S. cerevisiae rad14 strain growth inhibition, stronger effect = higher value
# Procedure, shortened: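 Growth inhibition vs vehicle controls; genetically altered yeast strain (DNA damage repair defect) treated with test compounds.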
# [7] = NCI Yeast Anticancer Drug Screen. Data for the sgs1 mgt1 strain (AID 161);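 further: 0% = growth of cultures given vehicle only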; details: S. cerevisiae sgs1 mgt1 strain, stronger effect = higher value
# Procedure, shortened: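 Read-out: growth inhibition vs vehicle controls. Cells: mutant yeast strain deficient in DNA damage repair.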
# [8] = NCI Yeast Anticancer Drug Screen. Data for the CLN2oe strain (AID 163);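 further: 0% = growth of vehicle-only control cultures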; details: S. cerevisiae CLN2oe strain, stronger effect = higher value
# Procedure, shortened: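 Here, growth inhibition in a cell-cycle-altered yeast strain after compound exposure was quantified against vehicle control growth.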
# [9] = NCI Yeast Anticancer Drug Screen. Data for the cln2 rad14 strain (AID 165);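 further: 0% = growth equal to vehicle treated cultures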; details: S. cerevisiae cln2 rad14 strain, stronger effect = higher value
# Procedure, shortened: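 Growth of compound-exposed yeast (cln2 rad14 genotype) measured and expressed as inhibition relative to vehicle.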
# [10] = NCI Yeast Anticancer Drug Screen. Data for the bub3 strain (AID 167); details: S. cerevisiae bub3 mutant strain, stronger effect = higher value
# Procedure, shortened: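 Readout: yeast growth inhibition, expressed relative to vehicle-only wells. The test organism is a mutant strain from a panel with lesions in DNA repair or checkpoint genes.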
# [11] = NCI Yeast Anticancer Drug Screen. Data for the wt2 strain (AID 169);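 further: 0% = growth of vehicle-treated yeast cultures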; details: S. cerevisiae wt2 strain growth inhibition, stronger effect = higher value
# Procedure, shortened: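 Genetically defined yeast strains from a DNA-repair/cell-cycle panel were used. Compound-exposed yeast growth was measured, and the inhibition was calculated relative to vehicle treatment.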
# [12] = NCI Yeast Anticancer Drug Screen. Data for the mlh1 strain (AID 171);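 further: 0% = growth of vehicle-treated control cultures of the same strain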; details: S. cerevisiae mlh1 strain growth inhibition, stronger effect = higher value
# Procedure, shortened: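 Here the genetically defined yeast mutant is grown with each compound, and the extent to which its growth falls below that of vehicle-exposed cells is reported.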
# [13] = NCI Yeast Anticancer Drug Screen. Data for the sgs1 strain (AID 173);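 further: 0% = growth of vehicle-only control cultures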; details: S. cerevisiae sgs1 mutant, stronger effect = higher value
# Procedure, shortened: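 Relative growth inhibition, referenced to vehicle, was determined in a yeast strain with a defined alteration affecting DNA damage repair or cell cycle control after compound exposure.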
# [14] = NCI Yeast Anticancer Drug Screen. Data for the mlh1 rad18 strain (AID 175); details: S. cerevisiae mlh1 rad18 strain growth inhibition, stronger effect = higher value
# Procedure, shortened: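 In this whole-cell yeast screen, a strain with altered DNA damage repair is challenged with compound, and its growth is measured against matched vehicle-treated controls.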
# [15] = NCI Yeast Anticancer Drug Screen. Data for the rad18 strain (AID 177); details: S. cerevisiae rad18 mutant growth inhibition, stronger effect = higher value
# Procedure, shortened: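 Screen uses a yeast strain with a defined lesion in DNA damage repair; compound effect is read as loss of growth compared to untreated vehicle cultures.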
# [16] = NCI Yeast Anticancer Drug Screen. Data for the rad52 strain (AID 147);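 further: 0% = growth of vehicle-treated control cultures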; details: S. cerevisiae rad52 mutant growth inhibition, stronger effect = higher value
# Procedure, shortened: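 Measured: yeast growth inhibition. System: strain with a defined DNA damage repair alteration. Reference: vehicle-treated control cultures.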
# [17] = at 5.0 µM (retest, dose inferred, filed as 0.5)
# [18] = at 50.0 µM (retest, dose inferred, filed as 5.0)
structure (smiles),measurement,setting,value
CCSc1c2ccccc2c(-c2nc(F)nc(F)n2)n1CCc1ccccc1,growth inhibition,[1]; at 1.2 µM,-7%
same,growth inhibition,[1]; at 3.7 µM,-4%
same,growth inhibition,[1]; at 11.0 µM,10%
same,growth inhibition,[1]; at 33.0 µM,80% (active)
same,growth inhibition,[1]; at 100.0 µM,97% (active)
same,growth inhibition,[2]; at 1.2 µM,-22%
same,growth inhibition,[2]; at 3.7 µM,-17%
same,growth inhibition,[2]; at 11.0 µM,-22%
same,growth inhibition,[2]; at 33.0 µM,-15%
same,growth inhibition,[2]; at 100.0 µM,3%
same,growth inhibition,[3]; at 1.2 µM,-27%
same,growth inhibition,[3]; at 3.7 µM,-32%
same,growth inhibition,[3]; at 11.0 µM,-29%
same,growth inhibition,[3]; at 33.0 µM,81% (active)
same,growth inhibition,[3]; at 100.0 µM,97% (active)
same,growth inhibition,[4]; at 1.2 µM,-30%
same,growth inhibition,[4]; at 3.7 µM,-10%
same,growth inhibition,[4]; [17],-23%
same,growth inhibition,[4]; at 11.0 µM,-6%
same,growth inhibition,[4]; at 33.0 µM,72% (active)
same,growth inhibition,[4]; [18],52%
same,growth inhibition,[4]; at 50.0 µM,87% (active)
same,growth inhibition,[4]; at 100.0 µM,96% (active)
same,growth inhibition,[5]; at 1.2 µM,-14%
same,growth inhibition,[5]; at 3.7 µM,-17%
same,growth inhibition,[5]; [17],-43%
same,growth inhibition,[5]; at 11.0 µM,-4%
same,growth inhibition,[5]; at 33.0 µM,78% (active)
same,growth inhibition,[5]; [18],0%
same,growth inhibition,[5]; at 50.0 µM,80.7% (active)
same,growth inhibition,[5]; at 100.0 µM,98% (active)
same,growth inhibition,[6]; at 1.2 µM,-17%
same,growth inhibition,[6]; at 3.7 µM,-12%
same,growth inhibition,[6]; at 11.0 µM,2%
same,growth inhibition,[6]; at 33.0 µM,84% (active)
same,growth inhibition,[6]; at 100.0 µM,97% (active)
same,growth inhibition,[7]; [17],-15%
same,growth inhibition,[7]; [18],70% (active)
same,growth inhibition,[7]; at 50.0 µM,87.7% (active)
same,growth inhibition,[8]; at 1.2 µM,-24%
same,growth inhibition,[8]; at 3.7 µM,-20%
same,growth inhibition,[8]; at 11.0 µM,4%
same,growth inhibition,[8]; at 33.0 µM,89% (active)
same,growth inhibition,[8]; at 100.0 µM,97% (active)
same,growth inhibition,[9]; [17],19%
same,growth inhibition,[9]; [18],70% (active)
same,growth inhibition,[9]; at 50.0 µM,86.6% (active)
same,growth inhibition,[10]; at 1.2 µM,-11%
same,growth inhibition,[10]; at 3.7 µM,-21%
same,growth inhibition,[10]; [17],0%
same,growth inhibition,[10]; at 11.0 µM,-3%
same,growth inhibition,[10]; at 33.0 µM,82% (active)
same,growth inhibition,[10]; [18],88% (active)
same,growth inhibition,[10]; at 50.0 µM,86% (active)
same,growth inhibition,[10]; at 100.0 µM,97% (active)
same,growth inhibition,[11]; at 1.2 µM,-1%
same,growth inhibition,[11]; at 3.7 µM,-2%
same,growth inhibition,[11]; at 11.0 µM,4%
same,growth inhibition,[11]; at 33.0 µM,77% (active)
same,growth inhibition,[11]; at 100.0 µM,98% (active)
same,growth inhibition,[12]; at 1.2 µM,-41%
same,growth inhibition,[12]; at 3.7 µM,-34%
same,growth inhibition,[12]; at 11.0 µM,-22%
same,growth inhibition,[12]; at 33.0 µM,75% (active)
same,growth inhibition,[12]; at 100.0 µM,97% (active)
same,growth inhibition,[13]; at 1.2 µM,34%
same,growth inhibition,[13]; at 3.7 µM,32%
same,growth inhibition,[13]; at 11.0 µM,39%
same,growth inhibition,[13]; at 33.0 µM,79% (active)
same,growth inhibition,[13]; at 100.0 µM,98% (active)
same,growth inhibition,[14]; [17],-12%
same,growth inhibition,[14]; [18],77% (active)
same,growth inhibition,[14]; at 50.0 µM,81.3% (active)
same,growth inhibition,[15]; at 1.2 µM,-5%
same,growth inhibition,[15]; at 3.7 µM,0%
same,growth inhibition,[15]; at 11.0 µM,7%
same,growth inhibition,[15]; at 33.0 µM,75% (active)
same,growth inhibition,[15]; at 100.0 µM,97% (active)
Cc1ccc(S(=O)(=O)N/N=C/c2c(O)ccc3ccccc23)cc1,growth inhibition,[16]; at 1.2 µM,-8%
same,growth inhibition,[16]; at 3.7 µM,9%
same,growth inhibition,[16]; at 11.0 µM,81% (active)
same,growth inhibition,[16]; at 33.0 µM,83% (active)
same,growth inhibition,[16]; at 100.0 µM,79% (active)
same,growth inhibition,[1]; at 1.2 µM,-8%
same,growth inhibition,[1]; at 3.7 µM,-15%
same,growth inhibition,[1]; at 11.0 µM,37%
same,growth inhibition,[1]; at 33.0 µM,59%
same,growth inhibition,[1]; at 100.0 µM,84% (active)
same,growth inhibition,[2]; at 1.2 µM,-6%
same,growth inhibition,[2]; at 3.7 µM,3%
same,growth inhibition,[2]; at 11.0 µM,-16%
same,growth inhibition,[2]; at 33.0 µM,-8%
same,growth inhibition,[2]; at 100.0 µM,24%
same,growth inhibition,[4]; at 1.2 µM,19%
same,growth inhibition,[4]; at 3.7 µM,10%
same,growth inhibition,[4]; [17],36%
same,growth inhibition,[4]; at 11.0 µM,79% (active)
same,growth inhibition,[4]; at 33.0 µM,82% (active)
same,growth inhibition,[4]; [18],86% (active)
same,growth inhibition,[4]; at 50.0 µM,79.9% (active)
same,growth inhibition,[4]; at 100.0 µM,78% (active)
same,growth inhibition,[5]; at 1.2 µM,-1%
same,growth inhibition,[5]; at 3.7 µM,1%
same,growth inhibition,[5]; [17],53%
same,growth inhibition,[5]; at 11.0 µM,55%
same,growth inhibition,[5]; at 33.0 µM,66%
same,growth inhibition,[5]; [18],79% (active)
same,growth inhibition,[5]; at 50.0 µM,79.5% (active)

# Source: PubChem BioAssay (NCI)
